25 molecules from PubChem BioAssay (NCATS) can be followed below.

Results filed as inconclusive are left out. Unmarked numbers belong to inactive results. Active and inactive are the calls of the source. The call rests on the fitted dose curve; in most records, active means well fitted cell-killing curve with a large enough effect; inconclusive means small, poorly fitted or top-dose-only effect, or effect the other way; inactive means no such curve, though single readings can be large or run the other way.

A short description of assay [1]: Viability qHTS for spleen associated tyrosine kinase inhibitor (SYKi) naive MV4-11 cells (AID 1963823). Further: nearly all actives have a fitted effect of over 40% in size. The gist of the method: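 Viability of MV4-11 AML cells lacking prior SYK inhibitor exposure is scored by CellTiter-Glo luminescence following 72 hr compound incubation at 37 C, 5% CO2, seeded at 500 cells per well.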
A short description of assay [2]: Viability qHTS for spleen associated tyrosine kinase inhibitor (SYKi) drug resistant MV4-11 cells (AID 1963824). Further: nearly all actives have a fitted effect of over 35% in size. The gist of the method: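 SYK-inhibitor-resistant MV4-11 AML cells were seeded at 500 per well onto compound and cultured 72 hours (37 °C, 5% CO2). CellTiter-Glo was then added, and after 10 min at room temperature, luminescence gave viability.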
Potency means the concentration at half of the fitted maximal effect.

Take `C=C(C)[C@@H]1CC[C@]2(C)CC[C@]3(C)[C@H](CC[C@@H]4[C@@]5(C)CC[C@@H](O)C(C)(C)[C@@H]5CC[C@]43C)[C@@H]12`: the Potency entry in assay [1] and in assay [2] was “inactive” in each case.

For `O=C(C[C@@H]1C(C(=O)O)=CO[C@@H](O[C@@H]2O[C@H](CO)[C@@H](O)[C@H](O)[C@H]2O)/C1=C\CO)OCCc1ccc(O)cc1`, the Potency entry in assay [1] and in assay [2] was “inactive” in each case.

Consider `CCn1c(-c2nonc2N)nc2c(C#CC(C)(C)O)ncc(OCC3CCCNC3)c21` (stereo not given), for which the Potency was 13000 nM (active) in assay [1] and 8200 nM (active) in assay [2].

Take `CC(C)C1C(OC(=O)/C=C/c2ccccc2)CC2(C)OC2CCC2(C)OC2C1O` (stereo not given): the Potency entry in assay [1] and in assay [2] was “inactive” throughout.

Consider `O=c1ccn(C2OC(CO)C(O)C2O)c(=O)[nH]1` (stereo not given), for which, in assay [1], the Potency entry is “inactive”. For the same molecule, the Potency in assay [2] was 2060 nM (active).

On to `CC(=O)O[C@H]1[C@H](O[C@H]2CC[C@]34C[C@]35CC[C@]3(C)[C@@H]([C@@]6(C)CC[C@@H](C(C)(C)O)O6)[C@@H](O)C[C@@]3(C)[C@@H]5C[C@H](O[C@@H]3O[C@H](CO)[C@@H](O)[C@H](O)[C@H]3O)[C@H]4C2(C)C)OC[C@@H](OC(C)=O)[C@@H]1O`, for which the Potency entry in assay [1] and in assay [2] was “inactive” in each case.

Consider `CC(C)c1nc(-c2ccc(NC(=O)Nc3cccc(C(F)(F)F)c3)c3ccccc23)c2c(N)nccn12`, for which the figures for the Potency in assay [1] and in assay [2] were 366 nM (active) and 411 nM (active), respectively.

Take `O=C(NCc1ccc(OC(F)(F)F)cc1)C1c2ccccc2C(=O)N1C1CCOCC1` (stereo not given): the Potency result in assay [1] and in assay [2] was “inactive” in each case.

Turning to `Cc1nnc(-c2sc(NC(=O)[C@H](C(C)C)n3c(=O)[nH]c4ccccc4c3=O)nc2C)o1`, the Potency result in assay [1] and in assay [2] was “inactive” each time.

For `CC1=C(C(=O)O)/C(=C\CO[C@@H]2O[C@H](CO)[C@@H](O)[C@H](O)[C@H]2O)C(OC(=O)/C=C/c2ccc(O)cc2)C1` (stereo not given in full), the Potency entry in assay [1] and in assay [2] was “inactive” in each case.

Take `CC1CCC2(C(=O)OC3OC(CO)C(O)C(O)C3O)CCC3(C)C(=CCC4C5(C)CCC(O)C(C)(CO)C5CCC43C)C2C1(C)O` (stereo not given): the Potency entry in assay [1] and in assay [2] was “inactive” each time.

As to `CC1CC[C@]2(C(=O)O)CC[C@]3(C(=O)O)C(=CCC4[C@@]5(C)CC[C@H](O[C@@H]6O[C@H](CO)[C@@H](O)[C@H](O)[C@H]6O)C(C)(C)C5CC[C@]43C)C2C1C` (stereo not given in full), the Potency result in assay [1] and in assay [2] was “inactive” each time.

Regarding `CC(C)=CCC/C(C)=C/Cc1ccc(O)c(C2OC(=O)c3cc(C(=O)O)cc(O)c32)c1O` (stereo not given), the Potency entry in assay [1] and in assay [2] was “inactive” throughout.

For the molecule `C=CCc1ccc(O[C@@H]2O[C@H](CO)[C@@H](O)[C@H](O)[C@H]2O)c(O[C@@H]2O[C@H](CO)[C@@H](O)[C@H](O)[C@H]2O)c1`, the Potency entry in assay [1] and in assay [2] was “inactive” each time.

As to `COc1ccc(C(=O)OC2C3C=COC(OC4OC(CO)C(O)C(O)C4O)C3C3(CO)OC23)cc1OC` (stereo not given), the Potency result in assay [1] and in assay [2] was “inactive” in each case.

Take `C=C1CC[C@@H]2[C@](C)(CO)[C@H](O)CC[C@@]2(C)[C@@H]1C/C=C1/C(=O)OC[C@H]1O`: the Potency in assay [1] was 2630 nM (active); in assay [2], 2950 nM (active).

Turning to `NC(=O)CCCSc1nc(N)nc(-c2c(Cl)cc3c4c(cccc24)COC3)n1`, the Potency in assay [1] was 65.1 nM (active); in assay [2], 92 nM (active).

Regarding `NC(=O)[C@H]1CCCCc2c1[nH]c1ccc(Cl)cc21`, the Potency result in assay [1] and in assay [2] was “inactive” in each case.

As for `CC1(O)CCC2C(C(=O)O)=COC(OC3OC(CO)C(O)C(O)C3OC(=O)/C=C/c3ccc(O)cc3)C21` (stereo not given), the Potency result in assay [1] and in assay [2] was “inactive” throughout.

Turning to `C[C@@H]1O[C@@H](O[C@H]2[C@H](OC(=O)[C@]34CCC(C)(C)C[C@H]3C3=CCC5[C@@]6(C)C[C@H](O)[C@H](O[C@@H]7O[C@H](CO[C@@H]8OC[C@H](O)[C@H](O)[C@H]8O)[C@@H](O)[C@H](O)[C@H]7O)C(C)(C)C6CC[C@@]5(C)[C@]3(C)C[C@H]4O)OC[C@@H](O)[C@@H]2O)[C@H](O)[C@H](O[C@@H]2OC[C@](O)(CO)[C@H]2O)[C@H]1O[C@@H]1OC[C@H](O)[C@H](O[C@@H]2OC[C@@H](O)[C@H](O)[C@H]2O)[C@H]1O` (stereo not given in full), the viability (% of control) in assay [1] was 72% [at 9.25 µM]. The viability, % of control in assay [2] is 85% [at 9.25 µM].

Turning to `O=C(CO)[C@@H](O)[C@H](O[C@@H]1O[C@H](CO)[C@H](O)[C@H](O)[C@H]1O)[C@H](O)CO`, the Potency result in assay [1] and in assay [2] was “inactive” each time.

With `CC(C)C1CCC(C(=O)N[C@@H](Cc2ccccc2)C(=O)O)CC1` (stereo not given in full), the Potency result in assay [1] and in assay [2] was “inactive” each time.

As for `C=C1CCC[C@]2(C)CC/C(=C(/CO)C(=O)OC)C[C@@H]12`, the Potency in assay [1] is 20600 nM (active); in assay [2], 14600 nM (active).

For `C[C@@H]1O[C@@H](O[C@H]2[C@H](O[C@H]3[C@H](O[C@H]4CC[C@@]5(C)C(CC[C@]6(C)C5CC=C5[C@@H]7CC(C)(C)C[C@@H](O)[C@]7(C)CC[C@]56C)[C@@]4(C)CO)O[C@H](C(=O)O)[C@@H](O)[C@@H]3O)OC[C@H](O)[C@@H]2O)[C@H](O)[C@H](O)[C@H]1O` (stereo not given in full), the viability (% of control) in assay [1] was 76.2% [at 9.25 µM]. Also, in assay [2], the viability, % of control is 84.4% [at 9.25 µM].

Take `CC(NCCC(c1ccccc1)c1ccccc1)c1ccccc1` (stereo not given): the Potency in assay [1] is 13300 nM (active); in assay [2], 10600 nM (active).
